Counter-ions that a name gives are not always drawn.
Test system: Saccharomyces cerevisiae BY4741 SeMeCo community
Test: z-score of prototroph abundance vs DMSO median; higher = larger share of this subpopulation than in DMSO controls
Conditions: 10 µM; 24 h; SM minimal medium; subpopulation (auxotrophy): Prototroph
Method in brief: (§1)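 Subpopulation abundance was reported as a z-score against the median of vehicle wells. The Saccharomyces cerevisiae BY4741 community, carrying four plasmids that each restored one auxotrophy and encoded a distinct fluorescent protein, was grown 24 h in minimal SM medium in 384-well plates holding library drugs at 10 µM final. Cells were paraformaldehyde-fixed and imaged by automated confocal microscopy, with single-auxotroph fluorescent strains used for thresholds and autofluorescence correction.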

Row | Compound | z-score of prototroph abundance
1 | CCCCCOc1ccc(-c2ccc(-c3ccc(C(=O)N[C@H]4C[C@@H](O)[C@@H](O)NC(=O)[C@@H]5[C@@H](O)[C@@H](C)CN5C(=O)[C@H]([C@@H](C)O)NC(=O)[C@H]([C@H](O)[C@@H](O)c5ccc(O)cc5)NC(=O)[C@@H]5C[C@@H](O)CN5C(=O)[C@H]([C@@H](C)O)NC4=O)cc3)cc2)cc1 | -14.8
2 | C[C@@H]1[C@H](O)[C@@H](C)/C=C/C=C/C=C/C=C/C=C/C=C/C=C/[C@H](O[C@@H]2O[C@H](C)[C@@H](O)[C@H](N)[C@@H]2O)C[C@@H]2O[C@](O)(C[C@@H](O)C[C@@H](O)[C@H](O)CC[C@@H](O)C[C@@H](O)CC(=O)O[C@H]1C)C[C@H](O)[C@H]2C(=O)O [Amphotericin B] | -19.9
3 | COC1C(O)CC(=O)OC(C)CC=CC=CC(OC2CCC(N(C)C)C(C)O2)C(C)CC(CC=O)C1OC1OC(C)C(OC2CC(C)(O)C(O)C(C)O2)C(N(C)C)C1O (configuration not stated) [Spiramycin] | 0.08
4 | CC(C)(O/N=C(\C(=O)N[C@@H]1C(=O)N2C(C(=O)[O-])=C(C[n+]3ccccc3)CS[C@H]12)c1csc(N)n1)C(=O)O [Ceftazidime] | 0.11
5 | C[C@@H]1C/C=C/C=C/C=C/C=C/[C@H](O[C@@H]2O[C@H](C)[C@@H](O)[C@H](N)[C@@H]2O)C[C@@H]2O[C@](O)(C[C@@H](O)C[C@H]3O[C@@H]3/C=C/C(=O)O1)C[C@H](O)[C@H]2C(=O)O [Natamycin] | -16.3
6 | CCOc1cc(NC(C)=O)ccc1C(=O)OC [Ethopabate] | -0.33
7 | CCCSc1ccc2[nH]c(NC(=O)OC)nc2c1 [Albendazole] | -0.36
8 | CN(C)CCN1C(=O)c2cccc3cc(N)cc(c23)C1=O [Amonafide] | 0.47
9 | COc1ccnc(C[S+]([O-])c2nc3cc(OC(F)F)ccc3[nH]2)c1OC (configuration not stated) [Pantoprazole sodium] | -0.43
10 | CCOC(=O)C1=C(COCCN)NC(C)=C(C(=O)OC)C1c1ccccc1Cl (configuration not stated) [Amlodipine Besylate] | 2.4
11 | CC(C)(C)C(=O)C(Oc1ccc(Cl)cc1)n1ccnc1 (configuration not stated) [Climbazole] | -9.09
12 | COc1cc(N)c(Cl)cc1C(=O)NC1CCN(CCCOc2ccc(F)cc2)CC1OC (configuration not stated) [Cisapride] | 1.03
13 | COc1ccc2[nH]c([S+]([O-])Cc3ncc(C)c(OC)c3C)nc2c1 (configuration not stated) [Omeprazole] | -0.07
14 | O=C1CCc2cc(OCCCCc3nnnn3C3CCCCC3)ccc2N1 [Cilostazol] | 0.97
15 | O=c1ccn(C2CC(O)C(CO)O2)c(=O)[nH]1 (configuration not stated) [2-deoxyuridine] | 0.08
16 | NC12CC3CC(CC(C3)C1)C2 [Amantadine HCl] | 0.23

Row | Compound | z-score of prototroph abundance
17 | CO/N=C(\C(=O)N[C@@H]1C(=O)N2C(C(=O)OCOC(=O)C(C)(C)C)=C(/C=C\c3scnc3C)CS[C@H]12)c1csc(N)n1 [Cefditoren Pivoxil] | -0.6
18 | CCCOc1ccc2[nH]c(NC(=O)OC)nc2c1 [Oxibendazole] | -1.22
19 | O=C(O)Cc1ccccc1Nc1c(Cl)cccc1Cl [Diclofenac Diethylamine] | 2.27
20 | Clc1ccccc1C(c1ccccc1)(c1ccccc1)n1ccnc1 [Clotrimazole] | -9.07
21 | C[C@@H](O)[C@H]1C(=O)N2C(C(=O)OCOC(=O)C(C)(C)C)=C(SC3CN(C4=NCCS4)C3)[C@H](C)[C@H]12 [Tebipenem Pivoxil] | 0.66
22 | NC(=O)Cc1cccc(C(=O)c2ccccc2)c1N [Nepafenac] | 0.25
23 | CN1C2CCCC1CC(NC(=O)c1nn(C)c3ccccc13)C2 (configuration not stated) [Granisetron] | -0.04
24 | CN(C)C[C@@H]1CCn2cc(c3ccccc32)C2=C(C(=O)NC2=O)c2cn(c3ccccc23)CCO1 | -0.66
25 | Cc1ccc(-c2ncc(Cl)cc2-c2ccc(S(C)(=O)=O)cc2)cn1 [Etoricoxib] | -0.04
26 | Cc1ccc(Sc2ccccc2N2CCNCC2)c(C)c1 | 0.66
27 | CN(C)CCCN1c2ccccc2Sc2ccccc21 [Promazine hydrochloride] | 0.19
28 | CN(C)CCn1nnnc1SCC1=C(C(=O)O)N2C(=O)[C@@H](NC(=O)Cc3csc(N)n3)[C@H]2SC1 [Cefotiam hydrochloride] | -1.4
29 | CN(C)CC(c1ccc(O)cc1)C1(O)CCCCC1 (configuration not stated) [Desvenlafaxine] | 0.76
30 | Cc1ncc([N+](=O)[O-])n1CCOC(=O)c1ccccc1 [Metronidazole Benzoate] | 0.95
31 | COc1ccccc1OCC(O)CN1CCN(CC(=O)Nc2c(C)cccc2C)CC1 (configuration not stated) [Ranolazine 2HCl] | 0.5

Test system: Saccharomyces cerevisiae BY4741 SeMeCo community
Test: z-score of subpopulation abundance vs DMSO median, subpopulation auxotrophic for L; higher = larger share of this subpopulation than in DMSO controls
Conditions: 10 µM; 24 h; SM minimal medium; subpopulation (auxotrophy): L
Method in brief: as §1

Row | Compound | z-score of subpopulation abundance
32 | CCCCCOc1ccc(-c2ccc(-c3ccc(C(=O)N[C@H]4C[C@@H](O)[C@@H](O)NC(=O)[C@@H]5[C@@H](O)[C@@H](C)CN5C(=O)[C@H]([C@@H](C)O)NC(=O)[C@H]([C@H](O)[C@@H](O)c5ccc(O)cc5)NC(=O)[C@@H]5C[C@@H](O)CN5C(=O)[C@H]([C@@H](C)O)NC4=O)cc3)cc2)cc1 | 4.48
33 | Cc1ccnc(NS(=O)(=O)c2ccc(N)cc2)n1 [Sulfamerazine] | 1.54
34 | O=C(O)c1cc(-c2ccc(F)cc2F)ccc1O [Diflunisal] | 0.56
35 | C[C@@H]1[C@H](O)[C@@H](C)/C=C/C=C/C=C/C=C/C=C/C=C/C=C/[C@H](O[C@@H]2O[C@H](C)[C@@H](O)[C@H](N)[C@@H]2O)C[C@@H]2O[C@](O)(C[C@@H](O)C[C@@H](O)[C@H](O)CC[C@@H](O)C[C@@H](O)CC(=O)O[C@H]1C)C[C@H](O)[C@H]2C(=O)O [Amphotericin B] | -2.03
36 | CO/N=C(\C(=O)N[C@@H]1C(=O)N2C(C(=O)O)=CCS[C@H]12)c1csc(N)n1 [Ceftizoxime sodium] | -1.5
37 | COC1C(O)CC(=O)OC(C)CC=CC=CC(OC2CCC(N(C)C)C(C)O2)C(C)CC(CC=O)C1OC1OC(C)C(OC2CC(C)(O)C(O)C(C)O2)C(N(C)C)C1O (configuration not stated) [Spiramycin] | -0.29
38 | CC(C)(O/N=C(\C(=O)N[C@@H]1C(=O)N2C(C(=O)[O-])=C(C[n+]3ccccc3)CS[C@H]12)c1csc(N)n1)C(=O)O [Ceftazidime] | -0.23
39 | C[C@@H]1C/C=C/C=C/C=C/C=C/[C@H](O[C@@H]2O[C@H](C)[C@@H](O)[C@H](N)[C@@H]2O)C[C@@H]2O[C@](O)(C[C@@H](O)C[C@H]3O[C@@H]3/C=C/C(=O)O1)C[C@H](O)[C@H]2C(=O)O [Natamycin] | 1.74
40 | COCCCN1CCC(NC(=O)c2cc(Cl)c(N)c3c2OCC3)CC1 [Prucalopride] | -0.58
41 | CCOc1cc(NC(C)=O)ccc1C(=O)OC [Ethopabate] | 0.35
42 | CCCSc1ccc2[nH]c(NC(=O)OC)nc2c1 [Albendazole] | -0.04
43 | CN(C)CCN1C(=O)c2cccc3cc(N)cc(c23)C1=O [Amonafide] | -0.4
44 | COc1ccnc(C[S+]([O-])c2nc3cc(OC(F)F)ccc3[nH]2)c1OC (configuration not stated) [Pantoprazole sodium] | -0.4
45 | CCOC(=O)C1=C(COCCN)NC(C)=C(C(=O)OC)C1c1ccccc1Cl (configuration not stated) [Amlodipine Besylate] | 2.94
46 | CC(C)(C)C(=O)C(Oc1ccc(Cl)cc1)n1ccnc1 (configuration not stated) [Climbazole] | -2.61
47 | COc1cc(N)c(Cl)cc1C(=O)NC1CCN(CCCOc2ccc(F)cc2)CC1OC (configuration not stated) [Cisapride] | 0.11
48 | COc1ccc2[nH]c([S+]([O-])Cc3ncc(C)c(OC)c3C)nc2c1 (configuration not stated) [Omeprazole] | 1.33
49 | O=C1CCc2cc(OCCCCc3nnnn3C3CCCCC3)ccc2N1 [Cilostazol] | 0.75

Row | Compound | z-score of subpopulation abundance
50 | O=c1ccn(C2CC(O)C(CO)O2)c(=O)[nH]1 (configuration not stated) [2-deoxyuridine] | 1.75
51 | NC12CC3CC(CC(C3)C1)C2 [Amantadine HCl] | -0.67
52 | CO/N=C(\C(=O)N[C@@H]1C(=O)N2C(C(=O)OCOC(=O)C(C)(C)C)=C(/C=C\c3scnc3C)CS[C@H]12)c1csc(N)n1 [Cefditoren Pivoxil] | 1.38
53 | O=C1c2cccc3c2[C@H](CCC3)CN1[C@@H]1CN2CCC1CC2 [Palonosetron HCl] | -0.13
54 | CCCOc1ccc2[nH]c(NC(=O)OC)nc2c1 [Oxibendazole] | 0.1
55 | C[C@]12CC[C@@H]3c4ccc(O)cc4CC[C@H]3[C@@H]1CC[C@@H]2OC(=O)CCC1CCCC1 [Estradiol Cypionate] | -0.23
56 | COc1ccc2c(c1)c(CC(=O)O)c(C)n2C(=O)c1ccc(Cl)cc1 [Indomethacin] | 0.48
57 | O=C(O)Cc1ccccc1Nc1c(Cl)cccc1Cl [Diclofenac Diethylamine] | 0.07
58 | Clc1ccccc1C(c1ccccc1)(c1ccccc1)n1ccnc1 [Clotrimazole] | -2.83
59 | C[C@@H](O)[C@H]1C(=O)N2C(C(=O)OCOC(=O)C(C)(C)C)=C(SC3CN(C4=NCCS4)C3)[C@H](C)[C@H]12 [Tebipenem Pivoxil] | 0
60 | COC(=O)C1=C(C)NC(C)=C(C(=O)OCC(C)C)C1c1ccccc1[N+](=O)[O-] (configuration not stated) [Nisoldipine] | 0.49
61 | NC(=O)Cc1cccc(C(=O)c2ccccc2)c1N [Nepafenac] | 1.39
62 | CN1C2CCCC1CC(NC(=O)c1nn(C)c3ccccc13)C2 (configuration not stated) [Granisetron] | -0.54
63 | CN(C)C[C@@H]1CCn2cc(c3ccccc32)C2=C(C(=O)NC2=O)c2cn(c3ccccc23)CCO1 | 1.34
64 | Cc1ccc(-c2ncc(Cl)cc2-c2ccc(S(C)(=O)=O)cc2)cn1 [Etoricoxib] | 0.57
65 | Cc1ccc(Sc2ccccc2N2CCNCC2)c(C)c1 | -0.27
66 | CN(C)CCCN1c2ccccc2Sc2ccccc21 [Promazine hydrochloride] | -0.38
67 | CN(C)CCn1nnnc1SCC1=C(C(=O)O)N2C(=O)[C@@H](NC(=O)Cc3csc(N)n3)[C@H]2SC1 [Cefotiam hydrochloride] | 1.99

From the supplement of paper PMC8975748
